Test [1] concerns the target Cytochrome P450 3A4 (Homo sapiens) (UniProt P08684). The test is described as follows: qHTS Assay for Inhibitors and Substrates of Cytochrome P450 3A4 (AID 884). Further: nearly all actives have a fitted effect of over 50% in size. Further: potency means the concentration at half of the fitted maximal effect. An outline of the steps:
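20 nM human CYP3A4 with 25 uM Luciferin-PPXE (at KM) in 200 mM KPO4, preincubated 10 min with compound; NADPH regeneration started a 60 min RT reaction. Luciferin detected by luminescence, normalized to 57 uM ketoconazole as full inhibition.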
(Quantitative high-throughput screening tests each substance at several concentrations.)

Test [2] in a line: Cell Viability - LYMP2-009 (AID 968).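 Further: series mostly up to about 92 µM; 0% = DMSO alone and the full-kill end = tetraoctylammonium bromide at 92 µM; nearly all actives have a fitted effect of over 55% in size.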
The nature of test [3]: Cell Viability - LYMP2-012 (AID 982).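 Further: cellular ATP by luciferase luminescence where a drop means cytotoxicity; cells exposed to compound for one day before reading; 0% = DMSO only and full loss = 92 µM tetraoctylammonium bromide; nearly all actives have a fitted effect of over 55% in size.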
The nature of test [4]: Cell Viability - LYMP2-016 (AID 984).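 Further: cells exposed to compound for 24 hours at 37 °C; on the % scale 0 is the no-effect control and ±100 the full control effect; nearly all actives have a fitted effect of over 55% in size.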 An outline of the steps:
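Acute toxicity in a Coriell human lymphoblastoid line is scored as loss of intracellular ATP over 24 h of treatment in complete medium. CellTiter-Glo signal is fitted across concentrations with the Hill equation to give AC50.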

Test [5] can be described thus: Cell Viability - LYMP2-020 (AID 986).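 Further: series mostly up to about 92 µM; plate controls were DMSO only for no effect and tetraoctylammonium bromide at 92 µM for full effect; nearly all actives have a fitted effect of over 55% in size.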 An outline of the steps:
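Human lymphoblastoid LYMP2-020 cells (2500/well) preincubated 5 h at 37 C, then treated 24 h at 37 C. Viability measured as intracellular ATP by CellTiter-Glo luminescence after 30 min at room temperature; AC50 from Hill fits.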

The target in test [6] is Estrogen receptor (Homo sapiens) (UniProt P03372). The test is described as follows: qHTS assay for small molecule antagonists of estrogen receptor alpha signaling (AID 588513; active means well fitted curve in the direction sought with a large enough effect in the signal ratio, with a control signal flat, not every such curve was filed as active; the % refers to the signal ratio; further: on the % scale 0 is the no-effect control and ±100 the full control effect). An outline of the steps: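 Cells were plated at 5000/well and incubated 4 h at 37 C. Compounds were added as 1:2 dilution series, duplicates. 17-beta-estradiol (0.5nM final) was added for 18 h before CCF4 detection.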
Estrogen receptor (Homo sapiens), sequence (P03372 whole entry, looked up): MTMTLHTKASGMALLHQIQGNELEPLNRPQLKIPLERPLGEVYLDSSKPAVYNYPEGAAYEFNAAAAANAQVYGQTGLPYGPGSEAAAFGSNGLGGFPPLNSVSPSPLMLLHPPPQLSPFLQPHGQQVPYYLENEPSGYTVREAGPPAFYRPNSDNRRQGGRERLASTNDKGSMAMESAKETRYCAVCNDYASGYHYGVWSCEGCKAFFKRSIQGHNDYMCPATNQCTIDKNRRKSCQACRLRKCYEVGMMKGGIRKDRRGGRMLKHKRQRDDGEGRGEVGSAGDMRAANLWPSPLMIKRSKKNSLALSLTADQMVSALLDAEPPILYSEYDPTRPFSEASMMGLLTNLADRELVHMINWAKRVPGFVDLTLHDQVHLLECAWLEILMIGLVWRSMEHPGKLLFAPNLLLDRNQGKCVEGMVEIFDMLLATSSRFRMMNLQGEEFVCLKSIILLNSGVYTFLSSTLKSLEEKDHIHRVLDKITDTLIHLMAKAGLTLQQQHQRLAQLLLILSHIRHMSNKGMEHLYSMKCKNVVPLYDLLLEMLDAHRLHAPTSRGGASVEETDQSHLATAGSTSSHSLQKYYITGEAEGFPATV

The target of test [7] is Bile acid receptor (Homo sapiens) (UniProt Q96RI1). Briefly: qHTS assay for small molecule antagonists of farnesoid X receptor signaling (AID 588526; calls by dose curve; further: on the % scale 0 is the no-effect control and ±100 the full control effect). An outline of the steps: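 Antagonist mode: titrated compounds tested against chenodeoxycholic acid stimulation (normalized to 50 uM CDCA and DMSO) in GeneBLAzer HEK293T cells for 16 h. Beta-lactamase read by CCF4 fluorescence; IC50 from Hill fits.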
Bile acid receptor (Homo sapiens), sequence (Q96RI1 whole entry, looked up): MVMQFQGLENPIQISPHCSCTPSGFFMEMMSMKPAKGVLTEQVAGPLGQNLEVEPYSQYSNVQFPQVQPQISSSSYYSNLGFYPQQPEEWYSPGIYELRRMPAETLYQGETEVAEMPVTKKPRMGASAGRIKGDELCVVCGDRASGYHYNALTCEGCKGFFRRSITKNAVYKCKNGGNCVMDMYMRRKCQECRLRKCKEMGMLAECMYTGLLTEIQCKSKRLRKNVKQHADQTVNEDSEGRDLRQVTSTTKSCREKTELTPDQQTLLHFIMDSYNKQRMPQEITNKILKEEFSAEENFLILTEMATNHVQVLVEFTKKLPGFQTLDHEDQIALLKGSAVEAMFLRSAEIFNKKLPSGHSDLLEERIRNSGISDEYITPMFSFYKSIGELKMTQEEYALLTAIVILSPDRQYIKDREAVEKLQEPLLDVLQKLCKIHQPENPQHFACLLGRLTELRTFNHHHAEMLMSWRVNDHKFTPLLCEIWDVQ

For test [8] the target is unchanged. Briefly: qHTS assay for small molecule agonists of farnesoid X receptor signaling (AID 588527; calls by dose curve;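 further: series mostly up to about 77 µM; 0% = vehicle basal and 100% = reference agonist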). Conditions: HEK293T FXR-UAS-bla, beta-lactamase ratio, 16 h; stronger effect = higher value. An outline of the steps: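 FXR-UAS-bla HEK293T, 10% dialyzed FBS; cpds up to 92 uM titration, 16 h 37 C; CCF4 dye 2 h RT; fluorescence. Normalized to chenodeoxycholic acid 100 uM (100%) and DMSO (0%); Hill fit gives EC50, efficacy.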

Test [9] addresses Glucocorticoid receptor (Homo sapiens) (UniProt P04150). The test is described as follows: qHTS assay for small molecule agonists of glucocorticoid receptor signaling (AID 588532; active means well fitted curve in the direction sought with a large enough effect in the signal ratio, with a control signal flat; the % refers to the signal ratio;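 further: 100% = dexamethasone at 0.1 µM and 0% = DMSO only wells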). Particulars: HeLa MMTV-bla, beta-lactamase ratio, agonist, 18 h; stronger effect = higher value; percent of dexamethasone control, DMSO zero. An outline of the steps: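 HeLa GRE-bla reporter cells; 18 h compound exposure at 37 C; 2 h CCF4 loading at room temperature; fluorescence at 460 and 530 nm; EC50 by Hill equation.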

Test [10] shares this target. Briefly: qHTS assay for small molecule antagonists of glucocorticoid receptor signaling (AID 588533; active means well fitted inhibition curve with a large enough effect in the signal ratio, with a control signal flat, not every such curve was filed as active; the % refers to the signal ratio; further: on the % scale 0 is the no-effect control and ±100 the full control effect). An outline of the steps:
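Antagonist-mode qHTS: compound titrations added to GRE-bla HeLa cells, then dexamethasone 2 nM final; 18 h, 37 C. CCF4 FRET fluorescence normalized to dexamethasone and DMSO; IC50 from Hill fit.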

Test [11] in a line: qHTS assay for small molecule antagonists of peroxisome proliferator-activated receptor delta signaling (AID 588535; active means well fitted inhibition curve with a large enough effect in the signal ratio, with a control signal flat, not every such curve was filed as active; the % refers to the signal ratio;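 on max response: cells co-treated with a PPAR-delta agonist as stimulator during compound exposure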). Conditions: HEK293T PPARd-UAS-bla, beta-lactamase FRET ratio, 18 h; 460 nm channel. An outline of the steps: (§1)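 Antagonist-mode beta-lactamase reporter (GeneBLAzer PPAR-delta-UAS-bla) in HEK293T cells, 2% charcoal/dextran FBS, 4000 cells/well. Compound titrations, 18 h at 37 C; CCF4 ratio read, IC50 and efficacy from Hill fits.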

Test [12] deals with Peroxisome proliferator-activated receptor delta (Homo sapiens) (UniProt Q03181). The description is as above. An outline of the steps: as §1
Peroxisome proliferator-activated receptor delta (Homo sapiens), sequence (Q03181 whole entry, looked up): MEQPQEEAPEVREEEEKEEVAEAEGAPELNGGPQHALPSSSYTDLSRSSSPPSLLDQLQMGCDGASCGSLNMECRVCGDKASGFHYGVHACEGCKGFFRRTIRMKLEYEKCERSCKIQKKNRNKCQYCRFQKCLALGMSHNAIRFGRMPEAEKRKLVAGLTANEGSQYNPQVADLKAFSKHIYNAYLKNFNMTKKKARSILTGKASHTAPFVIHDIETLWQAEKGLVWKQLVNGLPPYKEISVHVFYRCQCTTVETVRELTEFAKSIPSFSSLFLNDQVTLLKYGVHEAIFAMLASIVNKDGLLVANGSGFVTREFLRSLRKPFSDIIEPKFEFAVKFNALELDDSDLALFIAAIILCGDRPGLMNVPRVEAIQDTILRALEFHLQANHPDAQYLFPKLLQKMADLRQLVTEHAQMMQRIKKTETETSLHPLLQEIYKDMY
Test [13] has as its target Vitamin D3 receptor (Homo sapiens) (UniProt P11473). Briefly: qHTS assay for small molecule antagonists of vitamin D receptor signaling (AID 588541; calls by dose curve;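 further: receptor activated by calcitriol during compound treatment; series mostly up to about 77 µM; on the % scale 0 is the no-effect control and ±100 the full control effect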). An outline of the steps:
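VDR-UAS-bla HEK293T cells in 2% charcoal-stripped FBS were stimulated with 1-alpha,25-dihydroxyvitamin D3 (3 nM final) plus compound for 16 h at 37 C. The beta-lactamase CCF4 readout was normalized to 50 nM agonist and DMSO, and Hill fits gave IC50.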

Test [14] shares this target. Briefly: qHTS assay for small molecule agonists of vitamin D receptor signaling (AID 588543; calls by dose curve;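 further: 0% = DMSO basal and 100% = reference agonist control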). An outline of the steps:
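qHTS in agonist mode: compound titrations stimulate a VDR-driven β-lactamase reporter in HEK293T cells over 16 h at 37 °C. Response normalized to 50 nM 1α,25-dihydroxyvitamin D3 = 100%, DMSO = 0%; Hill fitting gives EC50 and maximal response.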

The target in test [15] is Thyroid hormone receptor beta (Homo sapiens) (UniProt P10828). The test is described as follows: qHTS assay for small molecule agonists of thyroid hormone receptor beta signaling (AID 588545; calls by dose curve;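 further: 0% = DMSO only and 100% = 10 nM T3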). An outline of the steps:
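Compounds were tested as agonists in TR-UAS-bla-GripTite HEK 293 cells. After 18 hrs at 37 C, CCF4 substrate was added and fluorescence read after 2 hrs at room temperature.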

For test [16] the target is unchanged. The test is described as follows: qHTS assay for small molecule antagonists of thyroid hormone receptor beta signaling (AID 588547; active means well fitted inhibition curve with a large enough effect in the signal ratio, with a control signal flat, not every such curve was filed as active; the % refers to the signal ratio). Conditions: TR-UAS-bla HEK293, beta-lactamase ratio, antagonist mode, 18 h. An outline of the steps:
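TR-UAS-bla GripTite HEK293 cells in 2% charcoal/dextran FBS medium; compounds 0.59 nM to 92 uM with T3 at 0.4nM final, 18 h at 37 C. Beta-lactamase read by CCF4 fluorescence (460/530 nm); Hill fits gave IC50 and efficacy.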

Test [17] is described as follows: qHTS assay for small molecule antagonists of the retinoid-related orphan receptor gamma (ROR-gamma) signaling pathway - cell viability counter screen (AID 720652; active means well fitted curve in the direction sought with a large enough effect in the repeat runs; an effect the other way counts as inactive or inconclusive). An outline of the steps:
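CHO cells carrying TET-inducible ROR and RORE-luciferase reporter, plated 5 hr, then dosed with compound plus doxycycline. After 16 hr at 37 C, viability read as intracellular ATP by CellTiter-Glo luminescence.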

For test [18], the target named is Nuclear receptor subfamily 1 group I member 2 (Rattus norvegicus) (UniProt Q9R1A7). Briefly: qHTS assay for small molecule activators of the rat pregnane X receptor (rPXR) signaling pathway (AID 651751; call rule not given here; further: 0% is about no effect). Conditions: rPXR reporter cells, luciferase (One-Glo), 24 h.
Nuclear receptor subfamily 1 group I member 2 (Rattus norvegicus), sequence (Q9R1A7 whole entry, looked up): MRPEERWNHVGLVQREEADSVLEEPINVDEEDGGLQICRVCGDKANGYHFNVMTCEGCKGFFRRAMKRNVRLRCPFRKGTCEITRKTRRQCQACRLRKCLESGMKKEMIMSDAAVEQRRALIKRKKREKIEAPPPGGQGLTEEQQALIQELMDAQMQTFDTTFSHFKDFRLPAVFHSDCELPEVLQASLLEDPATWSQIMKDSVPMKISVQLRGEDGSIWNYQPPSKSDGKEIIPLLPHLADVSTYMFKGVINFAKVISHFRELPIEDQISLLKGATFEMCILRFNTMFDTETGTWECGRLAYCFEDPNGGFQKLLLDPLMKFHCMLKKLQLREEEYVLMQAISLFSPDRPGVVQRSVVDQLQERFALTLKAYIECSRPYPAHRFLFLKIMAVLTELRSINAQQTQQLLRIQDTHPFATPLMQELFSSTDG
Test [19] can be described thus: qHTS assay for small molecule activators of the human pregnane X receptor (PXR) signaling pathway (AID 720659; call rule not given here; further: 0% is about no effect).
The nature of test [20]: Cell Viability - LYMP2-004 (AID 966).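 Further: plate controls were DMSO only for no effect and tetraoctylammonium bromide control for full effect; nearly all actives have a fitted effect of over 65% in size.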 An outline of the steps:
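Lymphoblastoid LYMP2-004 cells, 2500 per well, were preincubated for 5 hr and then treated with compound for 24 h at 37 C in complete medium. Viability was read as cellular ATP by CellTiter-Glo luminescence, and AC50 values were taken from Hill fits to concentration-response data.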

“And” between values parts separate entries of the source, which are not always exact repeats. Identical values can stand only once. Results filed as inconclusive are left out. The source made the active and inactive calls. Unless noted, the call rests on the fitted dose curve; in most records, active means well fitted curve in the direction sought with a large enough effect; inconclusive means small, poorly fitted or top-dose-only effect, or another doubt; inactive means no such curve, though single readings can be large; an effect the other way counts as inactive or inconclusive.

Vitamin D3 receptor (Homo sapiens), sequence (P11473 whole entry, looked up): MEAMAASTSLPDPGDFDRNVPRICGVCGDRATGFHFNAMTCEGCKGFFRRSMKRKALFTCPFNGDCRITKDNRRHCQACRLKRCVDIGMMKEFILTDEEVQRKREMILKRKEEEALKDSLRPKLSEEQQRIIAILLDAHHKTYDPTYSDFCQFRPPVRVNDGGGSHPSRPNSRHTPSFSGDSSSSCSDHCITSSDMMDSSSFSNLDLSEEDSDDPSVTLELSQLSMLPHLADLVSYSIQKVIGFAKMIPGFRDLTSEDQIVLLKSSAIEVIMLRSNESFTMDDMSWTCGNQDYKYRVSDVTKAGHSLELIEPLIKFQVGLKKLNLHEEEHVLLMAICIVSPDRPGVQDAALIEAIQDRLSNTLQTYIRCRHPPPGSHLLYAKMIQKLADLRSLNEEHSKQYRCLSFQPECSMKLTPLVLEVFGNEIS
Thyroid hormone receptor beta (Homo sapiens), sequence (P10828 whole entry, looked up): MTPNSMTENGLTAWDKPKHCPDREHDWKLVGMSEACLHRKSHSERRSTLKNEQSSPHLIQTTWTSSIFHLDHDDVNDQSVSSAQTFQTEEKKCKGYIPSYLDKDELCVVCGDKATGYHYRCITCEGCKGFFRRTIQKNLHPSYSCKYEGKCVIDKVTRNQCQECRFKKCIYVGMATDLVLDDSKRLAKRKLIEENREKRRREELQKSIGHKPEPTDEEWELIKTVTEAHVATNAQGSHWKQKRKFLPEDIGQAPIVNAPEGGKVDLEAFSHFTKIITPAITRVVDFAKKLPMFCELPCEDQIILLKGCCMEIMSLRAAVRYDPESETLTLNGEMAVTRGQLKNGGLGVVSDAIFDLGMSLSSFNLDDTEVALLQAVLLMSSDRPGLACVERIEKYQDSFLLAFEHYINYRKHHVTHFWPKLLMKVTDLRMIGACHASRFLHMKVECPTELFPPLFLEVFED
Cytochrome P450 3A4 (Homo sapiens), sequence (P08684 whole entry, looked up): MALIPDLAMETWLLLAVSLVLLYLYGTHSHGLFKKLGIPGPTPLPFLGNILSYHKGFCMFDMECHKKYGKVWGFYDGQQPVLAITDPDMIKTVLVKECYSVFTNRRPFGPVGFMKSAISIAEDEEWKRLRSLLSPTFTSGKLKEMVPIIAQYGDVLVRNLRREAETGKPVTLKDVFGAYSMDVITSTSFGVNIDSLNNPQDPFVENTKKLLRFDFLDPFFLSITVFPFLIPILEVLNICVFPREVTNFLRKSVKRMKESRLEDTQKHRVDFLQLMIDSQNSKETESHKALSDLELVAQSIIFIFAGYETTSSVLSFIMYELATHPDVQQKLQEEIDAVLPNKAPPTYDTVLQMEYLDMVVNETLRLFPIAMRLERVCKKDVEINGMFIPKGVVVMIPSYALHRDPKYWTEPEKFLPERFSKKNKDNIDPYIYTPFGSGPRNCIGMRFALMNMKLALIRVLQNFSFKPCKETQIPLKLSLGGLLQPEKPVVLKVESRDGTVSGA
Glucocorticoid receptor (Homo sapiens), sequence (P04150 whole entry, looked up): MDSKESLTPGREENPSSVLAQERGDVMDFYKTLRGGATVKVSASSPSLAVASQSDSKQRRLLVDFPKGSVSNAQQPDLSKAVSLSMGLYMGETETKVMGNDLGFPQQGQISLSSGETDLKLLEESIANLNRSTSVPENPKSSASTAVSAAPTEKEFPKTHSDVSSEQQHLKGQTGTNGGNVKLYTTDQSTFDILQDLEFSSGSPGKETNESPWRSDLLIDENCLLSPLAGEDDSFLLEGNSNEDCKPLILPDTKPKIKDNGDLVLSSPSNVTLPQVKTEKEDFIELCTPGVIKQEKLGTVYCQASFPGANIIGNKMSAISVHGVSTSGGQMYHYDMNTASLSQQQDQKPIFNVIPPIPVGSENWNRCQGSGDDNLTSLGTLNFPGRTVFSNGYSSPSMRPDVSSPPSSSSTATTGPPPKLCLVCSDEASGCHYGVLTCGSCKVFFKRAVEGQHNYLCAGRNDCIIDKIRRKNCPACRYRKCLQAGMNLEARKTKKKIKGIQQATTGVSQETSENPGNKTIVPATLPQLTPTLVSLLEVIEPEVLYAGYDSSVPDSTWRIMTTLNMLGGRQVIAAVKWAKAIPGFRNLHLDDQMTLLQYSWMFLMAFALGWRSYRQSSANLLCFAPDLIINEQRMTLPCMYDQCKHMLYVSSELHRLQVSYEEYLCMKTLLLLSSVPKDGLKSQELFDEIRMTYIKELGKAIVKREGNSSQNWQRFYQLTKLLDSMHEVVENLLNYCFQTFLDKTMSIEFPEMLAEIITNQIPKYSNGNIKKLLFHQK

Consider `C[N+](C)(C)Cc1ccccc1`, for which the Potency result in test [1], in [2], in [3], in test [4], in test [5] and in test [6] was “inactive” each time. In addition, the Potency result in test [10], in test [12] and in [17] was “inactive” throughout. For the same compound, the result in test [7], in test [13], in test [14], in [15] and in [19] was inactive. Moreover, the activation in [8] was -0.315% (inactive) and 0.14% (inactive); in test [9], -1.14% (inactive). The max response in test [11] is -16.9% and 15.9%; in [18], -3.63% (inactive) and -0.669% (inactive). Besides, the activity change % (negative = inhibition) in test [16] was -5.57% (inactive) and -5.51% (inactive).

Regarding `OCC(Br)CBr` (stereo not given), the Potency entry in test [1], in test [20], in test [2], in [3], in test [4] and in [5] was “inactive” throughout. Moreover, the Potency result in [6], in test [10], in [12] and in [17] was “inactive” each time. In addition, the compound was classed as inactive in [7], in test [13], in [14] and in [19]. The activation in test [8] was 0.562% (inactive); in test [9] it was 4.78% (inactive). The max response in test [11] amounted to 7.4%. Besides, the activity change % (negative = inhibition) in [16] is 1.09% (inactive).

On to `Brc1ccc(Oc2cc(Br)c(Br)cc2Br)c(Br)c1`, for which the Potency entry in [1], in [20], in test [2], in test [3], in [4] and in test [5] was “inactive” each time. The Potency entry in test [6], in test [12] and in test [17] was “inactive” each time. Also, in [8], the activation is 0.173% (inactive) and 5.65% (inactive). Also, in test [11], the max response was 18.7% and 4.79%. Moreover, the compound was classed as inactive in test [13], in test [14] and in test [15]. The activity change % (negative = inhibition) in test [16] was 8.45% (inactive) and -8.42% (inactive).

For the compound `CCOP(=S)(OCC)Oc1ccc([N+](=O)[O-])cc1`, the Potency in [1] was 10 µM (active) and 5.01 µM (active). The Potency result in test [20], in [2], in [3], in [4], in [5] and in [10] was “inactive” in each case. The Potency result in test [12] and in test [17] was “inactive” throughout. The activation in [9] is 1.36% (inactive) and 0.403% (inactive) and 5.24% (inactive). In addition, the max response in [11] is 12.5% and -2.14%. Also, the compound was called inactive in [15]. In test [16], the activity change % (negative = inhibition) is 9.15% (inactive) and -8.55% (inactive).

For the compound `Clc1ccc2ccccc2c1`, the Potency entry in test [1], in test [20], in test [2], in test [3], in test [4] and in test [5] was “inactive” each time. Moreover, the Potency result in [6], in [10], in [12] and in test [17] was “inactive” each time. For the same compound, the compound was classed as inactive in test [7], in test [13], in test [14], in test [15] and in test [19]. The activation in test [8] was -2.62% (inactive); in [9] it was -0.849% (inactive). The max response is -27.9% in [11] and 7.07% (inactive) in test [18]. Further, in test [16], the activity change % (negative = inhibition) is -12% (inactive).

As to `CCCCCCC(C)OC(=O)COc1ccc(Cl)cc1Cl` (stereo not given), the Potency result in test [1] is “inactive”.

Consider `Cc1ccc([N+](=O)[O-])cc1C`, for which the Potency result in test [1], in [20], in [2], in test [3], in test [4] and in test [5] was “inactive” throughout. The Potency entry in test [6], in test [12] and in [17] was “inactive” in each case. Also, the compound was called inactive in test [7], in test [13], in test [14], in [15] and in test [19]. For the same compound, the activation in [8] is -0.387% (inactive) and 0.526% (inactive). In addition, the max response is -1.38% in [11]; 1.14% (inactive) and -0.13% (inactive) in test [18]. Moreover, the activity change % (negative = inhibition) in test [16] was 13% (inactive) and 10.3% (inactive).

On to `CCCSC(=O)Cl`, for which the Potency result in [2], in test [3], in [4], in [5], in test [6] and in test [10] was “inactive” in each case. Besides, the Potency entry in test [17] is “inactive”. In addition, the compound was classed as inactive in test [7], in [13], in [14], in test [15] and in test [19]. The activation was 0.0371% (inactive) in test [8] and 2.44% (inactive) in test [9]. Besides, the activity change % (negative = inhibition) in test [16] is -14.3% (inactive). Also, the max response in test [18] was -3.99% (inactive).

The record behind these values is PubChem BioAssay (NCATS).
